Source: ChEMBL document CHEMBL1961873, “Compounds: GSK PKIS; Assays: Nanosyn kinase panel” (2012)

Columns and labels:
[1] = biological target: RAC-alpha serine/threonine-protein kinase (Homo sapiens) (UniProt P31749); details: at 0.1 µM
[2] = biological target: RAC-alpha serine/threonine-protein kinase (Homo sapiens) (UniProt P31749); details: at 1 µM
[3] = biological target: RAC-beta serine/threonine-protein kinase (Homo sapiens) (UniProt P31751); details: at 0.1 µM
[4] = biological target: RAC-beta serine/threonine-protein kinase (Homo sapiens) (UniProt P31751); details: at 1 µM
[5] = biological target: RAC-gamma serine/threonine-protein kinase (Homo sapiens) (UniProt Q9Y243); details: at 0.1 µM
[6] = biological target: RAC-gamma serine/threonine-protein kinase (Homo sapiens) (UniProt Q9Y243); details: at 1 µM
[7] = biological target: G protein-coupled receptor kinase 6 (Homo sapiens) (UniProt P43250); details: at 0.1 µM
[8] = biological target: G protein-coupled receptor kinase 6 (Homo sapiens) (UniProt P43250); details: at 1 µM
[9] = biological target: T1, Rhodopsin kinase GRK7 (Homo sapiens) (UniProt Q8WTQ7); details: at 0.1 µM
T1 sequence (whole entry): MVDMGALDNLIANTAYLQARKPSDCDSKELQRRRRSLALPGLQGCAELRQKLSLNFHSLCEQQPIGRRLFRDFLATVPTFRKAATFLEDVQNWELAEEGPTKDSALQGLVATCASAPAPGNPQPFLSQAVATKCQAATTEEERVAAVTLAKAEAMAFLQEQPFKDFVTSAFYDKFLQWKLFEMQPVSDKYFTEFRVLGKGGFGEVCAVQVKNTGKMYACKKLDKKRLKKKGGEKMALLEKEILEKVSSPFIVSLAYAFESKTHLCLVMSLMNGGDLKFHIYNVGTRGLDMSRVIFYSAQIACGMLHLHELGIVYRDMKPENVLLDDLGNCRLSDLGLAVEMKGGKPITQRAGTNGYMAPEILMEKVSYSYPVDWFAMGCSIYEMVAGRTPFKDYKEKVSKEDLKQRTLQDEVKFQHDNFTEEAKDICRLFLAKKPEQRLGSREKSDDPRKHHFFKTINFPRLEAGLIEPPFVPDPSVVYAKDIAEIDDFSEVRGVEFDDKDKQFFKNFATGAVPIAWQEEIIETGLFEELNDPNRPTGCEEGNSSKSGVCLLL

[10] = biological target: T1, Rhodopsin kinase GRK7 (Homo sapiens); details: at 1 µM

Chain of RAC-alpha serine/threonine-protein kinase (Homo sapiens) (P31749 whole entry): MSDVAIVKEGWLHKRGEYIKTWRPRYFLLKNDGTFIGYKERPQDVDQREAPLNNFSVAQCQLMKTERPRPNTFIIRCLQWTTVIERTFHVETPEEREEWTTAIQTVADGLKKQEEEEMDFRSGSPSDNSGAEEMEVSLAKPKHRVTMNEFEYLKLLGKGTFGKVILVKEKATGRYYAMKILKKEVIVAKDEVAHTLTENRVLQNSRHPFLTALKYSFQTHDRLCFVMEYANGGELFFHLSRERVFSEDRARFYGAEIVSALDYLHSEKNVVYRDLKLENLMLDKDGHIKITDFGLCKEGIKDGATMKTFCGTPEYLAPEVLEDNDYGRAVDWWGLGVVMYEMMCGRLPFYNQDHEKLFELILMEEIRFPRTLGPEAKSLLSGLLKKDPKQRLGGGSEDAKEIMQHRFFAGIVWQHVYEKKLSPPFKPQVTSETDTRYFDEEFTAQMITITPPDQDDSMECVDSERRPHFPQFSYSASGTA
Chain of RAC-gamma serine/threonine-protein kinase (Homo sapiens) (Q9Y243 whole entry): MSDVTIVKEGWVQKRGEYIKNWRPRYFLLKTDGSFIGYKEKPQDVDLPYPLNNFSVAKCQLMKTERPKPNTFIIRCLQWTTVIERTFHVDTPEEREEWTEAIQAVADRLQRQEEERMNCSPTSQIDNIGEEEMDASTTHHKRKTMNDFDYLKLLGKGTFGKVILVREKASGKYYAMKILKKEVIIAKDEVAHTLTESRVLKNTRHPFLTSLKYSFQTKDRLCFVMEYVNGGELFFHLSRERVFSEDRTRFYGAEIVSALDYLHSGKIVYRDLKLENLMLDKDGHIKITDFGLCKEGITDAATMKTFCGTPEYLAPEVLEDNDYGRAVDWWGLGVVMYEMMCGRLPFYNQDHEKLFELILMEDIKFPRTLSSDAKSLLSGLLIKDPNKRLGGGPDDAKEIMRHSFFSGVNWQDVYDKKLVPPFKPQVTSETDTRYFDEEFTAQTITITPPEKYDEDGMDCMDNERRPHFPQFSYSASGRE
Chain of G protein-coupled receptor kinase 6 (Homo sapiens) (P43250 whole entry, looked up): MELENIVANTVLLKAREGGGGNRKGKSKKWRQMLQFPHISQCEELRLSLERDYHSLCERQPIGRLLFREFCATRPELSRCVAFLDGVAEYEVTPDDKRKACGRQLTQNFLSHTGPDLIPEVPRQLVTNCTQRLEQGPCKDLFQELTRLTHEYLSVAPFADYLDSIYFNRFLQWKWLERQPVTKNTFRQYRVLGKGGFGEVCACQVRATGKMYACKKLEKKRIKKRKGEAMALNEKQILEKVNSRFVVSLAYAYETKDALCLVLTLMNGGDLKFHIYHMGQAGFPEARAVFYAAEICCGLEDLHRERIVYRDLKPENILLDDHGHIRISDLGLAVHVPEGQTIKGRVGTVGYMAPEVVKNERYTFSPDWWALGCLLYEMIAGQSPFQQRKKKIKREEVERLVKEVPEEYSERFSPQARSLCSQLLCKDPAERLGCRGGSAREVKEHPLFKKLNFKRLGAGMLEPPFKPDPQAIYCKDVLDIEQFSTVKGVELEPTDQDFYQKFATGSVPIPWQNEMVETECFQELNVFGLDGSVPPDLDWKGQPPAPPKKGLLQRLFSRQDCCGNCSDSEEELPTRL
Chain of RAC-beta serine/threonine-protein kinase (Homo sapiens) (P31751 whole entry): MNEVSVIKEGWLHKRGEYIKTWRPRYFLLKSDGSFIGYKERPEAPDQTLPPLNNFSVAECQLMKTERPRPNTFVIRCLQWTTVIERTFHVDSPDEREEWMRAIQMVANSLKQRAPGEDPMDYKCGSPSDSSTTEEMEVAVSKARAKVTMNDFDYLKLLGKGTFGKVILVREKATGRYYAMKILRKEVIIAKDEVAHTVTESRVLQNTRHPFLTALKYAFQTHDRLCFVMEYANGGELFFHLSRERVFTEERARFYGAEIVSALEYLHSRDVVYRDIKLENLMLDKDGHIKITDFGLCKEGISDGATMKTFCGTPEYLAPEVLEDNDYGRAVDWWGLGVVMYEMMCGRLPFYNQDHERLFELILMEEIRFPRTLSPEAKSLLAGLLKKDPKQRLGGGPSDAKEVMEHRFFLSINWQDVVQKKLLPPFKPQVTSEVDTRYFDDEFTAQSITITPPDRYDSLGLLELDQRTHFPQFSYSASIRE

SMILES | inhibition [1] [%] | inhibition [2] [%] | inhibition [3] [%] | inhibition [4] [%] | inhibition [5] [%] | inhibition [6] [%] | inhibition [7] [%] | inhibition [8] [%] | inhibition [9] [%] | inhibition [10] [%]
O=C(Nc1ccc(Oc2ccc3[nH]c(NC(=O)c4ccco4)nc3c2)cc1)Nc1cc(C(F)(F)F)ccc1F | -3.62 | -0.4 | -3.05 | -2.64 | -3.47 | -4.94 | 0.72 | -4.1 | -0.48 | -4.51
COc1cc2ncnc(Nc3ccc(C)c(O)c3)c2cc1OC | 0.49 | 0.96 | 1.99 | 1.77 | 1.98 | 1.76 | 6 | 5.91 | 4.99 | 7.5
Cc1cc(Cl)cc2c1NC(=O)C2=NNc1ccc(S(N)(=O)=O)cc1 | 0.38 | 0.03 | 0.6 | 1.11 | 0.3 | 0.71 | 7.71 | 11 | 5.48 | 13.2
CN(C)c1cc2c(Nc3ccc4c(cnn4Cc4ccccc4)c3)ncnc2cn1 | 0.51 | 0.62 | 2.07 | 1.16 | 0.46 | 1.23 | 3.25 | 3.36 | 2.54 | 3.15
FC(F)(F)c1ccc(-c2nn3ncccc3c2-c2ccnc(Nc3ccc4c(c3)OCCO4)n2)cc1 | 0.91 | 0.98 | 0.17 | 0.25 | -0.63 | -0.79 | 1.14 | 12.6 | 4.88 | 11.6
COc1cccc(-n2ncc3c(N/N=C/c4ccc(S(C)(=O)=O)cc4)ncnc32)c1 | -3.17 | -2.91 | -3.17 | -2.73 | -8.29 | -3.66 | 1.17 | -1.78 | -0.35 | 0.56
Cc1ccc(C(=O)NC2CC2)cc1-c1ccc2[nH]ncc2c1 | -2.21 | -1.97 | -3.64 | -3.23 | -4.12 | 0.95 | 1.1 | -1.57 | -1.33 | -8.83
COc1cccc(-n2nc(C)c3c(N/N=C(\C)c4ccncc4)ncnc32)c1 | -0.15 | -0.16 | -0.34 | 0.3 | -0.78 | 3.59 | 0.75 | 1.13 | 3.79 | 0.01
C[C@@H](Oc1cc(-n2cnc3ccc(OC[C@@H](O)CO)cc32)sc1C(N)=O)c1ccccc1Cl | -0.94 | -0.9 | -0.48 | -0.32 | 0.07 | -0.44 | 1.08 | 4.23 | -4.63 | 3.37
COc1cccc(-n2ncc3c(N/N=C/c4ccc(C)cc4)ncnc32)c1 | 1.26 | 0.76 | 1.76 | 1.75 | 0.43 | 1.94 | 4.73 | 5.93 | 11.7 | 7.9
Cc1ccc2c(-c3ccnc(Nc4cccc(C(F)(F)F)c4)n3)c(-c3ccccc3)nn2n1 | 0.89 | 1.19 | 0.8 | 2.31 | 0.73 | 4.19 | 2.15 | 2.48 | 10.5 | 3.2
CCOc1nccc2c1nc(-c1nonc1N)n2CC | 0.82 | 1.86 | 1.97 | 1.44 | 0.46 | 1.25 | 4.85 | 18.1 | 3.99 | 8.26
O=S(=O)(CCOCc1ccc(-c2ccc3ncnc(Nc4ccc(OCc5cccc(F)c5)c(Cl)c4)c3c2)o1)c1ccccc1 | -0.1 | -0.35 | 0.2 | 1.21 | -0.84 | 3.06 | 0.84 | 0.78 | 7.97 | 4.68
COc1cc2ncn(-c3cc(OCc4ccccc4S(C)(=O)=O)c(C#N)s3)c2cc1OC | 1.44 | 1.02 | 2.07 | 1.33 | 2.7 | 1.68 | 13.8 | 3.6 | 8.51 | 40.4
CN(c1ccc(NC(=O)Nc2ccc(OC(F)(F)F)cc2)cc1)c1ccnc(Nc2cccc(S(N)(=O)=O)c2)n1 | 0.77 | 0.88 | 0.51 | 1.22 | 0.16 | 2.79 | -5.14 | -2.97 | 3.47 | -1.66
O=C1Nc2ccccc2/C1=C/Nc1ccc2[nH]c(=O)[nH]c2c1 | 0.44 | 0.45 | 1.75 | 2.21 | 1 | 1.86 | 8.17 | 23.7 | 4.17 | 15.9
Cc1ccc2c(-c3ccnc(Nc4ccc5c(c4)OCCO5)n3)c(-c3ccc(C(F)(F)F)cc3)nn2n1 | 1.37 | 1.23 | 1.5 | 1.65 | 1.43 | -4.48 | 0.55 | 2.19 | 5.75 | 2.78

SMILES | inhibition [1] [%] | inhibition [2] [%] | inhibition [3] [%] | inhibition [4] [%] | inhibition [5] [%] | inhibition [6] [%] | inhibition [7] [%] | inhibition [8] [%] | inhibition [9] [%] | inhibition [10] [%]
c1ccc(Cc2nc3ccc(Nc4ncnc5ccccc45)cc3[nH]2)cc1 | 0.62 | 0.65 | 1.38 | 1.4 | 1.19 | 0.88 | 3.39 | 3.05 | 0.46 | -1.96
Cc1ccc(Nc2ccnc(Nc3cccc(C(N)=O)c3)n2)cc1O | -3.35 | -2.06 | -1.66 | -2.15 | -2.03 | -1.07 | 1.49 | 6.26 | 1.62 | 0.17
CS(=O)(=O)Nc1cccc(-c2ccc3c(NC(=O)C4CC4)n[nH]c3c2)c1 | 0.47 | -0.39 | 0.26 | 0.15 | 0.35 | -2.8 | 1.58 | -0.72 | 0.25 | 2.21
CC(C)c1ccc(Nc2nccc(-c3cnn4ncccc34)n2)cc1 | 0.38 | 0.64 | 1.28 | 1.13 | 1.09 | 1.51 | 4.74 | 3.14 | 2.17 | 3.19
CS(=O)(=O)CCNCc1nc(-c2ccc3ncnc(Nc4ccc(OCc5cccc(C(F)(F)F)c5)cc4)c3c2)cs1 | 0.2 | -0.66 | -0.39 | 0.39 | 0.84 | 1.91 | 0.43 | 0.06 | 3.85 | -1.01
CC(C)c1ccc2c(c1)NC(=O)/C2=N/Nc1ccc(S(N)(=O)=O)cc1 | -0.05 | -0.49 | -0.37 | 0.73 | -0.27 | 4.41 | -0.59 | -0.78 | 2.96 | -0.57
Cc1ccc(O)cc1Nc1ccnc2ccc(S(C)(=O)=O)cc12 | 0.79 | 0.22 | 2.36 | 1.9 | 1.87 | 4.72 | 6.06 | 7.8 | 3.42 | 9.64
NC(=O)c1cccc(Nc2nccc(Nc3cccc(F)c3)n2)c1 | 0.22 | -0.29 | 0.22 | 0.58 | 0.47 | 3.46 | 2.83 | 0.77 | 4.02 | 2.39
Nc1ccc(C#Cc2cncnc2Nc2ccc(OCc3cccc(F)c3)c(Cl)c2)cc1 | 0.15 | 1.42 | 1.06 | 1.24 | 0.3 | 2.19 | 0.63 | 0.83 | 5.58 | 1.26
COc1ccc2ncnc(Nc3ccc(OCc4ccccc4)cc3)c2c1 | 0.35 | -0.14 | 0.26 | 0.34 | 0.84 | 1.52 | 1.69 | 5.27 | 2.31 | 6.57
CN(C)C(=O)O[C@H]1CN[C@H](C#Cc2cc3ncnc(Nc4ccc(OCc5cccc(F)c5)c(Cl)c4)c3s2)C1 | 0.44 | 1.13 | 1.82 | 1.59 | 1.22 | -1.3 | 3.73 | 0.78 | 2.97 | 8.33
CN(C)CCCn1c(-c2nonc2N)nc2cnccc21 | 0.01 | 1.38 | 1.85 | 3.82 | 0.92 | 1.84 | 3.78 | 3.55 | 2.61 | 5.07
COc1ccc(-c2nn3ncccc3c2-c2ccnc(Nc3cccc(C(F)(F)F)c3)n2)cc1 | 0.68 | 0.72 | 1.23 | 1.84 | 0.37 | 1.95 | 3.32 | 2.16 | 5.25 | 1.87
CN1CCN(C(=O)c2ccc(NC(=O)Nc3ccc(N(C)c4ccnc(Nc5ccc(CS(C)(=O)=O)cc5)n4)cc3)cc2)CC1 | 0.3 | -0.86 | -0.33 | 1.06 | 0.49 | 1.64 | 2.2 | 1.86 | 4.4 | 0.44
COC(=O)c1ccc2c(c1)C(=Cc1cc(Br)c(O)c(Br)c1)C(=O)N2 | 0.91 | 0.66 | 0.67 | 1.05 | 1.09 | 2.88 | 7.82 | 43.5 | 12.8 | 28.4
Oc1cccc(-c2nc(-c3ccccc3)[nH]c2-c2ccncc2)c1 | -0.1 | 1.39 | 2.18 | 2.47 | 0.82 | 3.85 | 6.53 | 4.9 | 1.3 | -0.71
[O-][S+]1CCN(Cc2ccc(-c3ccc4ncnc(Nc5ccc(OCc6ccccc6)c(Cl)c5)c4c3)o2)CC1 | 0.1 | -0.3 | 0.29 | 1.29 | 0.15 | 2.06 | -0.03 | 1.12 | 7.76 | -2.22
